In PubChem BioAssay:
Active and inactive are the calls of the source.

What was measured:
[1] = test system: Plasmodium falciparum Sir2 (PF13_0152, Sir2A); assay: Plasmodium falciparum Sir2A binding compounds – biochemical, small-molecule microarray, 635 nm fluorescence, primary screen (AID 1098); conditions: fluorescence 635 nm, higher = more signal;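 also: score merges spot fluorescence intensity with its signal-to-noise ratio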
[2] = probe aDKK1 binding to arrayed compounds – biochemical, biotinylated probe, 635/667 nm fluorescence, primary screen (AID 1099); conditions: small-molecule microarray, higher = more signal;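 also: score merges 667nm spot fluorescence with signal to noise across triplicate slides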
[3] = probe aCHRDL2 binding to arrayed compounds – biochemical, biotinylated probe, 635/667 nm fluorescence, primary screen (AID 1100); conditions: small-molecule microarray, higher = more signal
[4] = change in splice reporter luminescence, either direction, cell-based, HEK293, spliceosome inhibition project, primary screen (AID 1101); conditions: HEK293 splicing luciferase reporter, 24 h, higher = more signal, called active from +8 up or from −8 down;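 also: HEK293 cells carrying a splicing-competent luciferase reporter gene; test concentration not given here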
[5] = target: Fibroblast growth factor 10 (Homo sapiens) (UniProt O15520); assay: compounds binding fibroblast growth factor 10 – biochemical, small-molecule microarray, 635 nm fluorescence, primary screen (AID 1102); conditions: FGF10 binding, fluorescence 635 nm, higher = more signal
Fibroblast growth factor 10 (Homo sapiens), sequence (O15520 whole entry, looked up): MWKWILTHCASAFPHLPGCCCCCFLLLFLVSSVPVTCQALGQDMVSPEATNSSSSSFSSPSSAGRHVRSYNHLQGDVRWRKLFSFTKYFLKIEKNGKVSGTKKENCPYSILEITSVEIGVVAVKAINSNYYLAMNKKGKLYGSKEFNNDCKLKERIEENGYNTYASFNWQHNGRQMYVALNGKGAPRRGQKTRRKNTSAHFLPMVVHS

[6] = test system: glycogen synthase kinase-3 (GSK3A per assay name; protocol says GSK3B); assay: compounds binding glycogen synthase kinase-3 – biochemical, small-molecule microarray, 635 nm fluorescence, GSK3A, primary screen (AID 1103); conditions: fluorescence 635 nm, higher = more signal; also: the record names both GSK3A and GSK3B
[7] = target: Epidermal growth factor receptor (Homo sapiens) (UniProt P00533); assay: compounds binding epidermal growth factor receptor – biochemical, small-molecule microarray, 635 nm fluorescence, primary screen (AID 1104); conditions: EGFR binding, higher = more signal;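 also: score merges 667 nm emission intensity with spot signal to noise over triplicate slides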
Epidermal growth factor receptor (Homo sapiens), sequence (P00533 whole entry, looked up): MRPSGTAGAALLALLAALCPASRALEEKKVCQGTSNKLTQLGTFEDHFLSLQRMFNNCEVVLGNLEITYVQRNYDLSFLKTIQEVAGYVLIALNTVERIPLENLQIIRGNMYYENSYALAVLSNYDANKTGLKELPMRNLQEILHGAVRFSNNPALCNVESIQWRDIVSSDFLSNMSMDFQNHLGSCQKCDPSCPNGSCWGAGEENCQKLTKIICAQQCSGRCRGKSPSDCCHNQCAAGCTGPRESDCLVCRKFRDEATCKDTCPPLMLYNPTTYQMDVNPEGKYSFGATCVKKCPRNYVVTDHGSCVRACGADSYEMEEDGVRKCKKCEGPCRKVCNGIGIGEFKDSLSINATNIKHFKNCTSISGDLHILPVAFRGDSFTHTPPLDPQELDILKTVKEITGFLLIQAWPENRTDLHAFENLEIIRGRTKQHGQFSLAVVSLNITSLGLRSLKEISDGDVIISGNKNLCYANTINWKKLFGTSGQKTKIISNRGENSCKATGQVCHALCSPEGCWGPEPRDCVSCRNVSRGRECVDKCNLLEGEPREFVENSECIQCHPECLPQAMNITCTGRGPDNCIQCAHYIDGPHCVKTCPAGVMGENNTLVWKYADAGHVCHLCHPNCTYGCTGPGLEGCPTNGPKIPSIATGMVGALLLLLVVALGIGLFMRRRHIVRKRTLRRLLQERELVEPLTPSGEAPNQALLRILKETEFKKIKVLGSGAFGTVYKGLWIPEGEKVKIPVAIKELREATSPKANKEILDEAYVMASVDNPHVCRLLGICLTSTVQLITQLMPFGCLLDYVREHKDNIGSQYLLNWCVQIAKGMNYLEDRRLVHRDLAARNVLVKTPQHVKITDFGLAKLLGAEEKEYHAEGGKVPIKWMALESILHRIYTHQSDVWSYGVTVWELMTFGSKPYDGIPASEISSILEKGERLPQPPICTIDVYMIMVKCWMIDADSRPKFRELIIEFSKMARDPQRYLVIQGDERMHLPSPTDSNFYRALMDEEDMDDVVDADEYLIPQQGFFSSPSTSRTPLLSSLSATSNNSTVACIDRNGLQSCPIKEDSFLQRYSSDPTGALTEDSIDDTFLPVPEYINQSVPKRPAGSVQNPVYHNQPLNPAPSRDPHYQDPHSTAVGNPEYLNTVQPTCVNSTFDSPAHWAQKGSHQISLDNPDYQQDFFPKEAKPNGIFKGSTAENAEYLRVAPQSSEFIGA

[8] = target: Follistatin-related protein 3 (Homo sapiens) (UniProt O95633); assay: compounds binding follistatin-related protein 3 – biochemical, small-molecule microarray, 635 nm fluorescence, primary screen (AID 1105); conditions: FSTL3 binding, higher = more signal;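 also: score merges emission near 667 nm and signal to noise per printed spot across three slides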
Follistatin-related protein 3 (Homo sapiens), sequence (O95633 whole entry, looked up): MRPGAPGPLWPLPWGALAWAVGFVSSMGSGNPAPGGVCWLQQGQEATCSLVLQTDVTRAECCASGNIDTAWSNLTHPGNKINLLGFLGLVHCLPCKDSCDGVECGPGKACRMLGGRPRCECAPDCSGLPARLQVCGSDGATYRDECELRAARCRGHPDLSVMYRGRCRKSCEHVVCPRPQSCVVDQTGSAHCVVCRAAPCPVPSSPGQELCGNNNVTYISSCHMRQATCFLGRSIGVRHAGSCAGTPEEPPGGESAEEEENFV

[9] = target: Dickkopf-related protein 1 (Homo sapiens) (UniProt O94907); assay: small molecules binding DKK1 protein – biochemical, small-molecule microarray, 635 nm fluorescence scan, primary screen (AID 1106); conditions: higher = more signal;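 also: score merges emission near 667 nm with signal to noise over three replicate slides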
Dickkopf-related protein 1 (Homo sapiens), sequence (O94907 whole entry, looked up): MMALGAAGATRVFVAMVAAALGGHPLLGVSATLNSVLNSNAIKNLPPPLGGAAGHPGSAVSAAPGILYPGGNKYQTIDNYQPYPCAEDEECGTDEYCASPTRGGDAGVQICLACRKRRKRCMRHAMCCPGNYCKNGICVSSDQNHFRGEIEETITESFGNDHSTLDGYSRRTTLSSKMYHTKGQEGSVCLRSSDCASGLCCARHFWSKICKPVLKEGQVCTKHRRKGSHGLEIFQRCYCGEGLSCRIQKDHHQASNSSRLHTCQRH

[10] = test system: Inhibin beta A chain (activin A); assay: small molecules binding activin A – biochemical, small-molecule microarray, 635 nm fluorescence scan, primary screen (AID 1107); conditions: INHBA, higher = more signal;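 also: mouse activin A protein probed at 4.33 µg/mL on printed slides; score merges bound-protein fluorescence near 667 nm with spot signal-to-noise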
[11] = test system: Human papillomavirus type 1a protein E7 (residues 44-93); assay: small molecules binding HPV E7 44-93 – biochemical, small-molecule microarray, residues 44-93, 635 nm fluorescence, primary screen (AID 1108); conditions: fluorescence 635 nm, higher = more signal;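 also: E7 fragment applied at 1 µg/mL in TBST for 1 h at 4 C; score combines spot fluorescence with its signal to noise ratio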
[12] = hepatitis C replication reporter changes, two-sided – Huh7 cells, luciferase reporter, HCV replication inhibitor project, primary screen (AID 1109); conditions: Huh7 HCV replicon luciferase reporter, 48 h; higher = more signal;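 also: huh7 hepatoma cells harbouring a luciferase neomycin HCV replicon reporter; luciferase luminescence as measure of HCV replicon replication; test concentration not given here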
[13] = target: Left-right determination factor 2 (Homo sapiens) (UniProt O00292); assay: small molecules binding LEFTY2 protein – biochemical, small-molecule microarray, 635 nm fluorescence scan, primary screen (AID 1110); conditions: higher = more signal
Left-right determination factor 2 (Homo sapiens), sequence (O00292 whole entry, looked up): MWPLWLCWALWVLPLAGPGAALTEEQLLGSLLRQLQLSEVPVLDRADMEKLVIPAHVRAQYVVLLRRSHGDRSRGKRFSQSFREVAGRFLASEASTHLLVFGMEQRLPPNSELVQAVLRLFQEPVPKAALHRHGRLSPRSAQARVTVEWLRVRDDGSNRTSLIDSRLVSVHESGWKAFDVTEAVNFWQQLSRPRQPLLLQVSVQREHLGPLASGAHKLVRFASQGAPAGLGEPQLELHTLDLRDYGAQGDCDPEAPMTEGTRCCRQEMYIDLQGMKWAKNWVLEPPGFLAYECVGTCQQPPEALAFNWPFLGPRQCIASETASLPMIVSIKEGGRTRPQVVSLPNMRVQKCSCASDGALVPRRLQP

[14] = target: Calmodulin-1 (Homo sapiens) (UniProt P0DP23); assay: small molecules binding calmodulin-1 with EGTA – biochemical, small-molecule microarray, Cy5-labelled CALM1, profiling panel (AID 1111); conditions: Cy5-CALM1 binding fluorescence, higher = more signal;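 also: labelled calmodulin applied in Tris saline Tween buffer holding calcium plus EGTA and DTT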
[15] = target: Calmodulin-1 (Homo sapiens) (UniProt P0DP23); assay: small molecules binding Ca-loaded calmodulin-1 – biochemical, small-molecule microarray, Cy5-labelled CALM1, plus calcium, artefact control for SMM control-protein annotation, profiling panel (AID 1112); conditions: Cy5-CALM1 binding fluorescence, higher = more signal;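 also: score merges spot fluorescence with signal to noise from triplicate slides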
[16] = probe aWnt5a binding to arrayed compounds – biochemical, biotinylated probe, 635/667 nm fluorescence, primary screen (AID 1113); conditions: small-molecule microarray, higher = more signal;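 also: score merges 667 nm fluorescence intensity with signal-to-noise per printed feature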
[17] = probe aShh binding to arrayed compounds – biochemical, biotinylated probe, 635/667 nm fluorescence, primary screen (AID 1114); conditions: small-molecule microarray, higher = more signal;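 also: probe is biotin-labelled aShh protein from a stem cell growth factor screen; measures binding of labelled protein to compounds printed on the slide; score merges feature fluorescence at 667 nm with signal-to-noise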
[18] = probe aNog binding to arrayed compounds – biochemical, biotinylated probe, 635/667 nm fluorescence, primary screen (AID 1115); conditions: small-molecule microarray, higher = more signal;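 also: probe is biotinylated aNog protein used at 0.15 µg/mL for 1 h at 4 C; z-score combines 667 nm fluorescence of each spot with its signal to noise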
[19] = target: Torsin-1A-interacting protein 1 (Homo sapiens) (UniProt Q5JTV8); assay: compound microarray binding of lysate hLAP1 – cell lysate, small-molecule microarray, COS7 lysate, 635/667 nm fluorescence, primary screen (AID 1116); conditions: 635 nm fluorescence, higher = more signal
Torsin-1A-interacting protein 1 (Homo sapiens), sequence (Q5JTV8 whole entry, looked up): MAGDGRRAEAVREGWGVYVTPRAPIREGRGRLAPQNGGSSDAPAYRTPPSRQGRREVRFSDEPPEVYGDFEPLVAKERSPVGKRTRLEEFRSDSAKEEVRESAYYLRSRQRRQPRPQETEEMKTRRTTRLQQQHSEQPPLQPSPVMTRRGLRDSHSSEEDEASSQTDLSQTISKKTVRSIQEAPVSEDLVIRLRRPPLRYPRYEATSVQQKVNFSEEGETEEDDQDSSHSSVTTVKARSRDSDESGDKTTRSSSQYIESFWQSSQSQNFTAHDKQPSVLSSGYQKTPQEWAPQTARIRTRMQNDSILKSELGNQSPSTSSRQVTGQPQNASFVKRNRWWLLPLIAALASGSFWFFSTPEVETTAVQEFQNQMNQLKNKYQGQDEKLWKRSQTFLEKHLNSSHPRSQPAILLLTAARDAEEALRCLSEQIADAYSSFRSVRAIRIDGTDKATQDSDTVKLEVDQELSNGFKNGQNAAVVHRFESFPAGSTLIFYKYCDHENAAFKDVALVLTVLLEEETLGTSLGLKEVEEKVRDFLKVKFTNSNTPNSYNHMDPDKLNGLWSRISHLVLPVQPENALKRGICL

[20] = target: Alpha-bungarotoxin (Bungarus multicinctus) (UniProt P60615); assay: compounds binding labelled alpha-BTX control protein – biochemical, small-molecule microarray, Alexa647 label, 635/667 nm fluorescence, artefact control for SMM control protein annotation, profiling panel (AID 1117); conditions: alpha-BTX-A647 binding fluorescence, higher = more signal
Alpha-bungarotoxin (Bungarus multicinctus), sequence (P60615 whole entry, looked up): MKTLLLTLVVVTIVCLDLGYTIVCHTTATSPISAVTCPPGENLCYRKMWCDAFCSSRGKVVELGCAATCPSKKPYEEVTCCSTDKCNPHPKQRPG

| SMILES | composite z-score [1] | composite z-score [2] | composite z-score [3] | z-score [4] | composite z-score [5] | composite z-score [6] | composite z-score [7] | composite z-score [8] | composite z-score [9] | composite z-score [10] | composite z-score [11] | z-score [12] | composite z-score [13] | composite z-score [14] | composite z-score [15] | composite z-score [16] | composite z-score [17] | composite z-score [18] | composite z-score [19] | composite z-score [20] |
| --- | --- | --- | --- | --- | --- | --- | --- | --- | --- | --- | --- | --- | --- | --- | --- | --- | --- | --- | --- | --- |
| Cc1ccc(S[C@]2(C(=O)NC3CC3)CC(=O)N(Cc3ccccc3)[C@@H]2c2ccc(CO)cc2I)cc1 | 0.562 | 0.0491 | 0.717 | -1.21 (inactive) | -0.794 | -0.281 | -1.34 | -1.37 | -1.59 | 0.5 | 0.477 | -1.9 | -1.2 | -0.351 | -0.149 | -0.0221 | -0.0794 | 0.503 | -0.0172 | -0.734 |
| COC(=O)[C@@]1(Cc2ccc(F)cc2)[C@H]2c3cc(C(=O)N(C)C)n(Cc4ccccc4)c3C[C@H]2CN1C(=O)c1ccccc1 | 1.18 | 1.06 | 0.971 | -0.376 (inactive) | 0.483 | -0.159 | -0.22 | 0.827 | -0.251 | 0.766 | 1.35 | 0.185 | -0.496 | 1.11 | 0.363 | -0.0977 | 1.17 | 1.59 | -0.3 | 2.56 |
| COc1ccc(CCNC(=O)[C@@]2(C)c3ccccc3C(=O)N(C(C)C)[C@H]2c2ccc(CO)cc2)cc1 | 0.5 | 0.056 | -0.0776 | -0.36 (inactive) | 0.558 | -0.0218 | 0.41 | 0.335 | 0.503 | 0.918 | 0.0331 | -1.3 | 0.364 | -0.118 | -0.229 | -0.131 | -0.0886 | -0.282 | 0.33 | 0.672 |
| O=C(OCc1ccccc1)C1=CCC2c3[nH]c4ccccc4c3C(=O)C1N2S(=O)(=O)c1ccccc1[N+](=O)[O-] (stereo not given) | 1.42 | 0.332 | 0.381 | -0.00197 (inactive) | 1.33 | 1.32 | 0.727 | 1.42 | 0.109 | 0.618 | 1.42 | -2.6 | 0.831 | 0.418 | -0.369 | 0.0597 | 0.14 | -0.549 | 0.432 | 0.584 |
| COC(=O)c1c(CC[C@@H](CO)NC(=O)NCCn2cc(C3(O)CCCC3)nn2)oc(C(C)=O)c1C(=O)OC | 0.546 | -0.147 | -0.26 | -0.152 (inactive) | -0.0339 | -0.0275 | 0.218 | -0.234 | 0.0587 | 0.129 | -0.0133 | -0.674 | -0.0138 | -0.19 | -0.732 | -0.169 | -0.195 | -0.158 | 0.331 | 0.139 |
| C=CCN1C(=O)[C@]2(O[C@H](CCn3cc([C@H](O)c4ccccc4)nn3)[C@@H]([Si](C)(C)c3ccc(OC)cc3)[C@@H]2C)c2cc(N3CCC3=O)ccc21 | 1.48 | -0.29 | 0.224 | -0.619 (inactive) | 0.864 | 0.169 | 0.0043 | 0.306 | 0.815 | 0.619 | 1.34 | -3.08 | 0.152 | 0.439 | -0.022 | -0.0685 | 0.0253 | 0.328 | 0.549 | 1.07 |
| COc1cc2c(cc1OC)CN(C(=O)[C@H]1[C@@H]3C(=O)O[C@@H](c4ccccc4)[C@@H](c4ccccc4)N3[C@@H](c3ccc(O)cc3)[C@]13C(=O)Nc1ccccc13)CC2 | 1.23 | -0.0009 | -0.123 | -0.0299 (inactive) | 0.708 | 0.691 | -0.0502 | -0.276 | -0.198 | -0.188 | 1.46 | -2.54 | 0.0835 | 0.92 | 0.427 | -0.166 | -0.0289 | 0.386 | 1.01 | 1.43 |
| O=C1NC(=O)C2C1C=CC(C(O)c1cc(C(F)(F)F)cc(C(F)(F)F)c1)N2Nc1ccccn1 (stereo not given) | 1.57 | -0.0616 | -0.387 | 1.35 (inactive) | 0.163 | -0.164 | 0.22 | 0.431 | 0.0665 | 1.33 | -0.2 | -0.345 | 0.274 | -0.0336 | -0.531 | -0.0165 | -0.214 | 0.566 | 1.88 | 0.143 |
| CC(C)[Si](C#Cc1ccc(Oc2ccccc2)cc1)(O[Si](C#Cc1ccc(Oc2ccccc2)cc1)(C(C)C)C(C)C)C(C)C | 1.11 | 0.112 | -0.504 | -0.226 (inactive) | 1.37 | 0.478 | 0.0408 | 0.394 | 0.687 | -0.294 | 0.328 | 0.651 | 0.567 | -0.185 | 0.307 | 0.0561 | -0.0337 | -0.12 | 0.0811 | 0.262 |
| COC(=O)C[C@H]1O[C@]2(C(=O)N(C)c3ccccc32)[C@@H](C)[C@@H]1[Si](C)(C)F | -0.0042 | -0.113 | -0.583 | -1.8 (inactive) | 0.96 | 0.557 | 0.616 | 0.774 | 0.695 | 0.369 | 0.882 | 0.0456 | 0.392 | 0.0461 | -0.389 | -0.0472 | 0.23 | -0.357 | 0.239 | -0.0089 |
| COCCCNC(=O)[C@@]1(C)c2ccccc2C(=O)N(C(C)C)[C@H]1c1ccc(CO)cc1 | 0.572 | 0.174 | 0.343 | -0.373 (inactive) | 0.555 | 0.497 | 0.517 | 0.861 | 0.888 | 0.531 | 0.761 | -0.659 | 0.577 | -0.342 | -0.574 | -0.152 | -0.01 | -0.0247 | 0.999 | 0.547 |
